Several values for one entry are separate records, joined by “and”; a condition that tells them apart may be missing. Equal entries are not always repeated. Inconclusive results are not listed. Where a call stands in place of a potency, no number is given. More than one record can exist for a structure, and the calls need not agree. Activity calls are given as the source filed them. Unless noted, calls follow the shape of the dose curve; as a rule, active = well fitted curve in the direction sought with a large enough effect in the repeat runs; inconclusive = weak or mixed curves; inactive = no such curve, though single readings can be large; an effect the other way counts as inactive or inconclusive. Residues, ends and D or L forms follow the SMILES beside them.
How the values were obtained:
[1] = qHTS assay for small molecule agonists of the p53 signaling pathway (AID 651631; calls by dose curve; also: nearly all actives have a fitted effect of over 15% in size)
How it was run: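 Beta-lactamase reporter activity under p53 response elements was quantified in HCT-116 cells by FRET fluorescence, following 16 h incubation with test compounds at 37 °C and 2 h substrate development at room temperature.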

[2] = qHTS assay for small molecules that induce genotoxicity in human embryonic kidney cells expressing luciferase-tagged ATAD5 (AID 651632); also: nearly all actives have a fitted effect of over 15% in size
How it was run: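 ATAD5-luc HEK293T, 2,000 cells/well; cpd or DMSO pin-transferred; 16 hr, 37C/5% CO2; Amplite 30 min RT; luminescence.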

[3] = qHTS assay for small molecule agonists of the p53 signaling pathway - cell viability (AID 651633; calls by dose curve;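 also: p53RE-bla HCT reporter cells with a stable beta-lactamase p53 reporter; series mostly up to about 83 µM; nearly all actives have a fitted effect of over 30% in size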)
How it was run: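 p53RE-bla cells, seeded at 4,000 per well and rested 5 h at 37 C/5% CO2, received compounds in DMSO for 16 h at 37 C. CellTiter-Glo was then added, and luminescence was read after 30 min at room temperature to gauge cytotoxicity.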

[4] = qHTS assay for small molecules that induce genotoxicity in human embryonic kidney cells expressing luciferase-tagged ATAD5 - cell viability (AID 651634; calls by dose curve; also: nearly all actives have a fitted effect of over 25% in size)
How it was run: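 Fluorescence from CellTiter-Fluor, reporting protease activity within live cells, served as the viability read-out. HEK293T cells carrying luciferase-tagged ATAD5 had been treated with compound for 15.5 hr at 37C.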

[5] = qHTS assay for small molecule disruptors of the mitochondrial membrane potential - cell viability (AID 720634; calls by dose curve;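 also: human HepG2 liver cancer cells; series mostly up to about 83 µM; nearly all actives have a fitted effect of over 20% in size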)
How it was run: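 Cells: HepG2, 2,000/well, attached overnight. Compound 1 hr, 37 C/5% CO2. +m-MPI dye, +CellTiter-Glo 30 min RT. Readout: luminescence (ATP).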

[6] = qHTS assay for small molecule disruptors of the mitochondrial membrane potential (AID 720635); also: potency is read from the fitted curve at half-maximal effect
How it was run: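 HepG2 cells (2,000/well) attached overnight at 37C, then took compound for 1 hr at 37C, 5% CO2. Mito-MPS dye was added for 30 min; fluorescence was read at 490/535 nm (monomers) and 540/590 nm (aggregates).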

[7] = qHTS assay to test for compound auto fluorescence at 590 nm (red) in HepG2 cells (AID 720674)
How it was run: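 Intrinsic compound fluorescence in the red window (Ex/Em 540/590 nm) is measured in attached HepG2 cells exposed for 1 hr, DMSO vehicle as baseline, benchmarked to Rose Bengal sodium.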

[8] = qHTS assay to test for compound auto fluorescence at 535 nm (green) in HepG2 cells (AID 720675)
[9] = qHTS assay to test for compound auto fluorescence at 460 nm (blue) in HEK293 cells (AID 720678)
How it was run: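 Auto fluorescence in the blue band was quantified as triamterene equivalency. HEK293 cells were seeded at 2,000/well, dosed after a 4-5 hr attachment, and kept overnight at 37C before the 405/460 nm reading.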

[10] = qHTS assay to test for compound auto fluorescence at 590 nm (red) in HEK293 cells (AID 720679)
How it was run: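 Autofluorescence equivalency to Rose Bengal sodium, 540/590nm, in HEK293 cells exposed overnight to 23 nL compound per well.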

Row | Structure (SMILES) | Potency [1] | Potency [2] | Potency [3] | Potency [4] | Potency [5] | Potency [6] | outcome [7] | Potency [8] | Potency [9] | outcome [10]
1 | NCC1CCC(C(=O)O)CC1 (configuration not stated) | inactive | inactive | inactive | inactive | inactive | inactive | inactive | inactive | inactive | inactive
2 | C=C1[C@H](CO)[C@@H](O)C[C@@H]1n1cnc2c(=O)[nH]c(N)nc21 | inactive | inactive | inactive | inactive | inactive | inactive | inactive | inactive | inactive | inactive
3 | Cc1c(O)c(=O)ccn1C | inactive | inactive | inactive | inactive | inactive | inactive | inactive | inactive | inactive | inactive
4 | C=CC[N@@+]12CC[C@@]34c5ccccc5N5/C=C6/[C@H]7C[C@H]8[C@@]9(CC[N@@+]8(CC=C)C/C7=C/CO)c7ccccc7N(/C=C(/[C@@H](C[C@@H]31)/C(=C\CO)C2)[C@H]54)[C@@H]69 | inactive | inactive | inactive | inactive | inactive | inactive | inactive | inactive | inactive | inactive
5 | NCCO/C=C/[C@H](N)C(=O)O | inactive | inactive | inactive | inactive | inactive | inactive | inactive | inactive | inactive | inactive
6 | O=C(O)Cc1nn(Cc2ccc(Br)cc2F)c(=O)c2ccccc12 | inactive | inactive | inactive | inactive | inactive | inactive | inactive | inactive | inactive | inactive
7 | CC[C@@H](C)[C@H](N)C(=O)O | inactive | inactive | inactive | inactive | inactive | inactive | inactive | inactive | inactive | inactive
8 | CC(=O)OCC(=O)[C@@]1(O)CC[C@H]2[C@@H]3C[C@H](C)C4=CC(=O)C=C[C@]4(C)[C@H]3[C@@H](O)C[C@@]21C | inactive | inactive | inactive | inactive | inactive | inactive | inactive | inactive | inactive | inactive
9 | CC(=O)Oc1cc(C(F)(F)F)ccc1C(=O)O | inactive | inactive | inactive | inactive | inactive | inactive | inactive | inactive | inactive | inactive
10 | CN=C(N)NCCC[C@H](N)C(=O)O | inactive | inactive | inactive | inactive | inactive | inactive | inactive | inactive | inactive | inactive
11 | O=C(CCCN1CCN2CCCC2C1)c1ccc(F)cc1 (configuration not stated) | inactive | inactive | inactive | inactive | inactive | inactive | inactive | inactive | inactive | inactive
12 | CCCCCCCCCCCCCC(=O)OCC(COP(=O)([O-])OCC[N+](C)(C)C)OC(=O)CCCCCCCCCCCCC (configuration not stated) | inactive | inactive | inactive | inactive | inactive | inactive | inactive | inactive | inactive | inactive
13 | O=S(=O)(O)CC(S)CS (configuration not stated) | inactive | inactive | inactive | inactive | inactive | inactive | inactive | inactive | inactive | inactive
14 | CC(C)CCC[C@@H](C)[C@H]1CC[C@H]2[C@@H]3CC[C@@H]4C[C@H](O)CC[C@]4(C)[C@H]3CC[C@]12C | inactive | inactive | inactive | inactive | inactive | inactive | inactive | inactive | inactive | inactive
15 | CC/C=C\C/C=C\C/C=C\C/C=C\C/C=C\C/C=C\CCC(=O)O | inactive | inactive | inactive | inactive | inactive | inactive | inactive | inactive | inactive | inactive
16 | CC(C)Cc1ccc([C@H](C)C(=O)O)cc1 | inactive | inactive | inactive | inactive | inactive | inactive | inactive | inactive | inactive | inactive
17 | O=C(O)c1ccc(NC2OC[C@@H](O)[C@H](O)[C@H]2O)cc1 (some centres not stated) | inactive | inactive | inactive | inactive | inactive | inactive | inactive | inactive | inactive | inactive
18 | NC(=O)C1c2ccccc2CCc2ccccc21 | inactive | inactive | inactive | inactive | inactive | inactive | inactive | inactive | inactive | inactive
19 | C/C(=C\C(=O)OCCCCCCCCC(=O)O)C[C@@H]1OC[C@H](C[C@@H]2O[C@H]2[C@@H](C)[C@H](C)O)[C@@H](O)[C@H]1O | inactive | inactive | inactive | inactive | inactive | inactive | inactive | inactive | inactive | inactive
20 | NC(=O)[C@H]1O[C@@H](O)[C@H](O)[C@@H](O)[C@@H]1O | inactive | inactive | inactive | inactive | inactive | inactive | inactive | inactive | inactive | inactive

Row | Structure (SMILES) | Potency [1] | Potency [2] | Potency [3] | Potency [4] | Potency [5] | Potency [6] | outcome [7] | Potency [8] | Potency [9] | outcome [10]
21 | CCCC(CCC)C(=O)OC1C[C@H]2CC[C@@H](C1)[N+]2(C)C (some centres not stated) | inactive | inactive | inactive | inactive | inactive | inactive | inactive | inactive | inactive | inactive
22 | CC(C)[C@H](NC(=O)[C@H](CC(=O)O)NC(=O)[C@H](CCCCN)NC(=O)[C@@H](N)CCCN=C(N)N)C(=O)N[C@@H](Cc1ccc(O)cc1)C(=O)O (H-RKDVY-OH) | inactive | inactive | inactive | inactive | inactive | inactive | inactive | inactive | inactive | inactive
23 | COC1=C(OC)C(=O)C(C/C=C(\C)CC/C=C(\C)CC/C=C(\C)CC/C=C(\C)CC/C=C(\C)CC/C=C(\C)CC/C=C(\C)CC/C=C(\C)CC/C=C(\C)CCC=C(C)C)=C(C)C1=O | inactive | inactive | inactive | inactive | inactive | inactive | inactive | inactive | inactive | inactive
24 | CC(C)=CCC/C(C)=C/CC/C(C)=C/CC/C(C)=C/CC1=C(C)C(=O)c2ccccc2C1=O | inactive | inactive | inactive | inactive | inactive | inactive and 13.3 µM (active) | inactive | inactive | inactive | inactive
25 | CCOC(=O)COc1ccc2c(=O)cc(-c3ccccc3)oc2c1 | inactive | inactive | inactive | inactive | inactive | 7.5 µM (active) | inactive | inactive | inactive | inactive
26 | CCC[C@@H]1C[C@@H](C(=O)N[C@@H]([C@H]2O[C@H](SC)[C@H](OP(=O)(O)O)[C@@H](O)[C@H]2O)[C@H](C)Cl)N(C)C1 | inactive | inactive | inactive | inactive | inactive | inactive | inactive | inactive | inactive | inactive
27 | CNC(=O)OCc1cccc(COC(=O)NC)n1 | inactive | inactive | inactive | inactive | inactive | inactive | inactive |  | inactive | inactive
28 | NS(=O)(=O)c1cc(Cl)c(Cl)c(S(N)(=O)=O)c1 | inactive | inactive | inactive | inactive | inactive | inactive | inactive | inactive | inactive | inactive
29 | C=CCN1C(=O)C(CC(C)C)NC1=S (configuration not stated) | inactive | inactive | inactive | inactive | inactive | inactive | inactive | inactive | inactive | inactive
30 | O=C(O)c1cc(O)c2c(c1)[C@H]([C@H]1c3cc(C(=O)O)cc(O)c3C(=O)c3c(O[C@@H]4O[C@H](CO)[C@@H](O)[C@H](O)[C@H]4O)cccc31)c1cccc(O[C@@H]3O[C@H](CO)[C@@H](O)[C@H](O)[C@H]3O)c1C2=O | inactive | inactive | inactive | inactive | inactive | inactive | inactive | inactive | inactive | inactive
31 | CCCCCCCCCCCCCCCCCCOCC(COP(=O)([O-])OCC[N+](C)(C)C)OC (configuration not stated) | inactive | inactive | inactive | inactive | inactive | inactive | inactive | inactive | inactive | inactive
32 | CCC(=O)OC(OP(=O)(CCCCc1ccccc1)CC(=O)N1C[C@H](C2CCCCC2)C[C@H]1C(=O)O)C(C)C (some centres not stated) | inactive | inactive | inactive | inactive | inactive | inactive | inactive | inactive | inactive | inactive
33 | CCOc1ccc(NC(=S)Nc2ccc(OCC)cc2)cc1 | inactive | inactive | inactive | inactive | inactive | 11.9 µM (active) | inactive | inactive | inactive | inactive
34 | CC1(C)S[C@@H]2[C@H](NC(=O)[C@H](N)c3ccc(O)cc3)C(=O)N2[C@H]1C(=O)O | inactive | inactive | inactive | inactive | inactive | inactive | inactive | inactive |  | inactive
35 | NC(=O)c1cc[n+](CC2=C(C(=O)O)N3C(=O)[C@@H](NC(=O)C(c4ccccc4)S(=O)(=O)[O-])[C@H]3SC2)cc1 (some centres not stated) | inactive | inactive | inactive | inactive | inactive | inactive | inactive | inactive | inactive | inactive
36 | CO[C@H]1C[C@H](O[C@H]2[C@H](C)[C@@H](O[C@@H]3O[C@H](C)C[C@H](N(C)C)[C@H]3O)[C@@H](C)C[C@]3(CO3)C(=O)[C@H](C)[C@@H](O)[C@@H](C)[C@@H](C)OC(=O)[C@@H]2C)O[C@@H](C)[C@@H]1O | inactive | inactive | inactive | inactive | inactive | inactive |  | inactive | inactive | inactive
37 | O=C(O)/C=C/C(O)c1ccc(Cl)cc1 (configuration not stated) | inactive | inactive | inactive | inactive | inactive | inactive |  |  | inactive | inactive
38 | Cc1ccc(Cl)c(N)c1Cl | inactive | inactive | inactive | inactive | inactive | inactive |  | inactive | inactive | inactive
39 | NC[C@H]1O[C@H](O[C@H]2[C@H](O)[C@@H](O[C@H]3O[C@H](CO)[C@@H](O)[C@H](N)[C@H]3O)[C@H](N)C[C@@H]2N)[C@H](N)C[C@@H]1O | inactive | inactive | inactive | inactive | inactive | inactive |  | inactive | inactive | inactive
40 | C[S+](CC[C@H](N)C(=O)O)C[C@H]1O[C@@H](n2cnc3c(N)ncnc32)[C@H](O)[C@@H]1O (some centres not stated) | inactive | inactive | inactive | inactive | inactive |  | inactive | inactive | inactive | inactive

Reference: PubChem BioAssay (Tox21)
